Screens from PubChem.
MOR-DOR inv ag = inverse agonists of MOR-DOR heterodimerization, primary screen, cell-based, luminescence; Mu-type opioid receptor (Homo sapiens) + Delta-type opioid receptor (Homo sapiens), …; cell-based MOR-DOR heterodimer luminescence, inverse agonism; inhibition, % at 9.3 µM; actives 0.21% (n = 340,000); AID 504357, 2011; in the data active means inhibition above about 22%, passing the limit was not always enough;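 further: 0% = cells with DMSO and 100% = wells without cells with DMSO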
HTR5A ag = HTR5A agonists in luminescence cell assay, primary screen, counter-screen for OPRM1-OPRD1 heterodimer agonist project, full-deck HTS; actives 0.61% (n = 340,000); 5-hydroxytryptamine receptor 5A (Homo sapiens), P47898; activation, % at 9.3 µM; cell-based; in the data active means activation mostly above about 9.5%, no sharp cut-off; inactive means mostly below about 7.6%;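 further: 0% = cells with vehicle only and 100% = reference agonist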
Target sequence (P47898 whole entry, looked up): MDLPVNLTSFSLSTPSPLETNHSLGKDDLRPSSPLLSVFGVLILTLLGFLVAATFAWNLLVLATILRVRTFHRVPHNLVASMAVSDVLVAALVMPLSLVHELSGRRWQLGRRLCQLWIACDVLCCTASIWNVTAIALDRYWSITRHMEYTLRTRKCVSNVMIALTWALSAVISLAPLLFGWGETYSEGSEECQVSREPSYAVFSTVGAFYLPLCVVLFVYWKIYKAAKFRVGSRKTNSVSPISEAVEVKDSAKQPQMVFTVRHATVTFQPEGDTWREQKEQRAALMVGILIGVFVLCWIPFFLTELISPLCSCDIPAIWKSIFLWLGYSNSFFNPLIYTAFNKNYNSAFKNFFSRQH
HTR5A inv ctr = HTR5A inverse agonists in luminescence cell assay, primary screen, counter-screen for OPRM1-OPRD1 heterodimer inverse agonist project, full-deck HTS. actives 0.083% (n = 340,000). HTR5A cell line, inverse agonism. inhibition, % at 9.3 µM. AID 504634, 2011. 5-hydroxytryptamine receptor 5A (Homo sapiens), P47898; in the data active means inhibition mostly above about 23%, no sharp cut-off; inactive means mostly below about 18%;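 further: 0% = cells with DMSO and 100% = no-cell wells with DMSO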
MOR-DOR ag = agonists of OPRM1-OPRD1 heterodimerization, primary screen, cell-based, luminescence; Mu-type opioid receptor (Homo sapiens) + Delta-type opioid receptor (Homo sapiens), …; cells; activation, % at 9.3 µM; actives 0.3% (n = 340,000); in the data active means activation above about 18%;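 further: 0% = vehicle-treated cells and 100% = reference agonist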
* = called active by the depositor; i = inactive; + = active, no number. Compounds with a hit are over-represented: about 1.1% of the library has one in this group of screens.

SMILES	MOR-DOR inv ag	HTR5A ag	HTR5A inv ctr	MOR-DOR ag
COc1ccc2c(CC(=O)Nc3ccccc3OC)coc2c1	17	-1	3	-3
COc1ccc(Cn2nnnc2C(c2cc3cccc(C)c3[nH]c2=O)N2CCN(C)CC2)cc1 (configuration not stated)	-13	0	-4	3
COC(=O)c1ccc(COC(=O)c2ccc(CO)cc2)o1	6	-3	8	-1
O=C(NCc1ccccn1)c1ccc(Cn2c(=S)[nH]c3ccc(Br)cc3c2=O)cc1	2	4	-10	0
N#Cc1ccc(CN2CCN(C(=O)c3ccc(S(=O)(=O)NCc4ccco4)cc3)CC2)cc1	-2	12*	-42	0
CN1C(=O)C(O)(CC(=O)/C=C/c2ccco2)c2ccccc21 (configuration not stated)	8	9.6*	-26	-2
CCN(CC)c1nc2ccccc2n2cnnc12	-2	13*	15	0
CCOc1cc(N2CCOCC2)c(OCC)cc1NC(=O)COc1ncnc2ccccc12	7	-5	-8	-2
CN(C)S(=O)(=O)c1cccc(NC(=O)CSc2nc3c(cc2C#N)C(=O)CC(C)(C)C3)c1	-37	13*	-49	7
COc1cccc(C(=O)O/N=C(\N)c2ccc([N+](=O)[O-])cc2)c1OC	-78	13*	-16	14
O=C1Nc2ccccc2C1=Nc1ccc(Br)cc1	55*	-5	21	-11
CC(C)CSc1nc2ccccc2[nH]1	16	-1	19	-3
CCn1c(=O)cc(SCC(=O)N2CCN(c3ccccc3F)CC2)c2ccccc21	6	13*	-9	-1
O=C(Cn1c(=O)n(-c2ccc(F)cc2)c(=O)c2sccc21)NC1CCCCC1	14	12*	21	-3
O=C(C[C@H]1C[C@H](C(=O)N2CCOCC2)[C@@]2(CCC3CCCC3)c3[nH]c4cc(-c5ccco5)ccc4c3CCN2C1=O)NCCCn1ccnc1	16	6	-22	-3
COc1ccc(/C=C(/NC(=O)c2ccc(OC)cc2)C(=O)NCCc2c[nH]c3ccccc23)cc1	17	-1	4	-3
CC(=O)Nc1nonc1-c1nc2ccccc2n1C	13	1	-3	-3
COc1ccc(C(C(=O)NC2CCCCC2)N(C(=O)CCl)c2ccc(C)cc2)cc1 (configuration not stated)	-143	31*	-82	24*
CCCCc1ccc(NC(=S)N2CCCC2)cc1	12	12*	-45	-2
COc1cccc(/C=C/c2nc3c(cnn3-c3ccccc3)c(=O)[nH]2)c1	11	-4	-9	-2
CC1=NN(c2nc(N)nc(/C(C#N)=C/c3ccc([N+](=O)[O-])o3)n2)C(C)(C)C1	-48	-2	7	10
Oc1ccccc1C=NN1CCCCCC1	-9	-1	4	2
CN(CC(=O)NCCc1ccc(F)cc1)Cc1cccc(Cl)c1	2	5	-12	0
CCn1nc(C(=O)OCC(=O)N2CCc3ccccc32)c2ccccc2c1=O	10	14*	-45	-2
CC1CN(N=Cc2ccc([N+](=O)[O-])o2)C(=N)O1 (configuration not stated)	-11	8.2*	-32	2
SMILES	MOR-DOR inv ag	HTR5A ag	HTR5A inv ctr	MOR-DOR ag
O=C1C2=C(c3ccccc31)[N+](=O)[C@@H]1CCCC[C@@H]1N2[O-]	46*	-6	18	-8
Cc1ccccc1-n1c(SCC(=O)NCC2CCCO2)nc2c([nH]c3ccccc32)c1=O (configuration not stated)	54*	-16	52*	-10
Cc1ccc(CNCC(=O)Nc2ccc(N3CCOCC3)cc2)cc1	5	-1	2	-1
Cc1ccc(-c2nc3ncccn3c2Nc2ccc3c(c2)OCCO3)cc1	5	10*	-1	-1
Cn1c(N)c(C(=O)COC(=O)C2(c3ccc(F)cc3)CCCC2)c(=O)n(C)c1=O	-8	8.4*	18	1
CCOC(=O)c1cc2sc(C)cc2n1CC(=O)N1CCOCC1	-1	-4	9	0
COc1cc([N+](=O)[O-])cc(/C=N/NC(=O)c2ccc(NC(=O)c3ccc(C)cc3)cc2)c1O	-2	6	-17	0
CCN(CC)CCn1c(O)c(N=O)c2ccccc21	1	1	-8	0
O=C(Nc1ccccc1Cl)C(Cl)C(=O)c1ccccc1 (configuration not stated)	52*	-5	12	-10
O=C(Nc1cccc(S(=O)(=O)N2CCCCC2)c1)c1ccc(S(=O)(=O)C(F)F)cc1	-1	12*	-4	0
Cc1ccc2nc3c(c(Nc4ccc(O)cc4)c2c1)CCC3	3	3	-11	-1
O=C(OCc1nc2ccccc2s1)c1ccc([N+](=O)[O-])o1	-55	20*	-24	9
CC(C)(C)c1cc(CCC(=O)NN)cc(C(C)(C)C)c1O	1	12*	3	0
CCCc1nc(SCC(=O)NNC(=O)c2ccc(OC)cc2)c2ccccc2n1	13	-1	2	-3
Cc1c(NC(=O)C(C)OC(=O)CC2CC3CCC2C3)c(=O)n(-c2ccccc2)n1C (configuration not stated)	13	-2	5	-3
O=C(c1cccc(C(F)(F)F)c1)C1CCCN(Cc2cccc(OCCO)c2)C1 (configuration not stated)	-10	13*	-33	2
COc1ccc2c(c1)CC/C2=N\OC(=O)c1cccc(C)c1	-33	14*	-1	7
COc1cccc(C(C(=O)NC(C)(C)C)N(C(=O)CCC(=O)Nc2cc(C)on2)C(C)C)c1OC (configuration not stated)	15	-2	13	-3
O=S(=O)(c1ccc2c(c1)C(O)c1ccccc1CC2)C(F)(F)F (configuration not stated)	-39	13*	-32	7
On1ccccc1=S	+	-10	23	i
CC[C@]1(C(=O)OC)[C@H]2C(=O)N(Cc3ccccc3)C(=O)[C@H]2[C@H]2CN=C(SCC3CC3)N21	9	5.3*	-18	-2
N/C(=N\OC(=O)C1CCCCC1)c1ccccn1	13	3	-9	-2
COc1cc(/C=C2\SC(=S)N(Nc3ncc(C(F)(F)F)cc3Cl)C2=O)ccc1O	6	-9	41*	-1
CN(CC(=O)Nc1c(Cl)cccc1Cl)C(=O)c1ccc(-n2cncn2)c([N+](=O)[O-])c1	-5	11*	-31	1
COc1cc2c(cc1OC)C(c1ccc(-c3ccc(Cl)c(Cl)c3)o1)=NCC2	-20	11*	-3	4
CN(C(=O)c1cccc(NC(=O)Cc2ccc(NC(=O)C3CCCN(C(=O)CCc4ccccc4)C3)cc2)c1)C1CCCC1 (configuration not stated)	-16	0	2	4
O=C(NCc1ccccc1Cl)C1CCC(CNc2nc(=S)[nH]c3ccccc23)CC1 (configuration not stated)	12	3	-8	-2
O=C(CSc1n[nH]c(-c2ccco2)n1)Nc1ccc(Br)cc1	17	-4	16	-3
